For 33 compounds, Potency, outcome and activity change, negative = inhibition results are on record in PubChem BioAssay (NCATS).

Records with an inconclusive call do not appear. A call without a number means that no potency is given here. A number with no mark means an inactive call. Active and inactive are the calls of the source. Calls follow the shape of the dose curve; as a rule, active = well fitted curve in the direction sought with a large enough effect; inconclusive = small, poorly fitted or top-dose-only effect, or another doubt; inactive = no such curve, though single readings can be large; an effect the other way counts as inactive or inconclusive.

The subject of assay [1] is Zika virus NS2B-NS3 protease (unlinked complex). Briefly: Primary screen GU Rhodamine qHTS for Zika virus inhibitors: Unlinked NS2B-NS3 protease assay (AID 1347159). Also: nearly all actives have a fitted effect of over 60% in size. Summed up: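 Compounds, tested up to 114 microM, were incubated for 15 minutes with 25 nM unlinked NS2B-NS3 protease at pH 8.0. Cleavage of 1.5 microM Rhodamine110 substrate was then followed by fluorescence for 15 minutes.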
(In qHTS, concentration-response curves come from the screen itself.)

In assay [2] the test system is Zika virus NS2B-NS3 protease (linked construct). Description: Primary screen NINDS Rhodamine qHTS for Zika virus inhibitors (AID 1347160). Also: nearly all actives have a fitted effect of over 55% in size. An outline of the steps:
(§1)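 Percent inhibition, normalized to uninhibited and enzyme-free controls, is fitted to a 4-parameter Hill equation. Fluorescence change comes from a 15-min cleavage of 1.5 microM bis-peptide Rhodamine110 substrate by 25 nM linked NS2B-NS3 at room temperature.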

Assay [3] is described as follows: OV-KATE Cancer Cell Toxicity qHTS against the NCATS CANVASS Library (AID 1347345). An outline of the steps: (§2)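 Bortezomib titration and single-dose wells served as plate controls. Test compounds, 11 points, acted on 1000 cells/well for 72 h at 37 degrees C; CellTiter-Glo luminescence quantified remaining viable cells.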
A short description of assay [4]: HPAF-II Cancer Cell Toxicity qHTS against the NCATS CANVASS Library (AID 1347346). Also: series mostly up to about 38 µM; nearly all actives have a fitted effect of over 55% in size. An outline of the steps: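 HPAF-II cells at 1000 cells/well were treated with an 11-point concentration series for 72 hours at 37 degrees C. Viability read by CellTiter-Glo luminescence.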
Assay [5] can be described thus: UWB1.289 Cancer Cell Toxicity qHTS against the NCATS CANVASS Library (AID 1347347). Also: series mostly up to about 38 µM; nearly all actives have a fitted effect of over 60% in size. An outline of the steps:
as §2

Assay [6] can be described thus: OV-SAHO Cancer Cell Toxicity qHTS against the NCATS CANVASS Library (AID 1347348). Also: series mostly up to about 38 µM; nearly all actives have a fitted effect of over 55% in size. An outline of the steps:
as §2

Assay [7] in a line: Panc-1005 Cancer Cell Toxicity qHTS against the NCATS CANVASS Library (AID 1347349). Also: series mostly up to about 38 µM; nearly all actives have a fitted effect of over 60% in size. Summed up: as §2
Assay [8] can be described thus: SW1088 Cancer Cell Toxicity qHTS against the NCATS CANVASS Library (AID 1347350). Also: series mostly up to about 38 µM; nearly all actives have a fitted effect of over 75% in size. Summed up: as §2
Assay [9] can be described thus: U-118MG Cancer Cell Toxicity qHTS against the NCATS CANVASS Library (AID 1347351). Also: series mostly up to about 38 µM. An outline of the steps: as §2
Assay [10] in a line: COV-362 Cancer Cell Toxicity qHTS against the NCATS CANVASS Library (AID 1347352). Also: series mostly up to about 38 µM. An outline of the steps: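 Cells at 1000/well were given compound 4 h after plating in an 11-point series. Viability was read by CellTiter-Glo luminescence after 72 h at 37 degrees C.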
A short description of assay [11]: Confirmatory screen NINDS Rhodamine qHTS for Zika virus inhibitors (AID 1347161).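 Also: purified Zika NS2B-NS3 protease with linked NS2B cofactor domain and Rhodamine110 peptide substrate; series mostly up to about 110 µM; nearly all actives have a fitted effect of over 60% in size.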 An outline of the steps:
as §1

The nature of assay [12]: Tertiary RLuc qRT-PCR qHTS assay for Zika virus inhibitors (AID 1347169). Also: top concentration of the series differs between compounds; nearly all actives have a fitted effect of over 55% in size. Summed up: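 Vero cells (1,000 per well) plated overnight at 37 degrees C, treated with compound in DMSO, then infected with recombinant ZIKV-RLuc (Cambodian) at MOI 1-2 for 48-72 hrs. Live-cell Renilla luciferase substrate added; luminescence read after 1-1.5 hrs.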
For orientation: Real-time PCR tracks product formation cycle by cycle.

On to `Cc1c(Cl)cccc1S(=O)(=O)Nc1nc(CC(=O)N2CCN(C)CC2)cs1`, for which the Potency result in [1] and in [2] was “inactive” in each case.

Consider `O=C(O)c1ccnc2cc(C(OCCN3CCCCC3)c3ccccc3Cl)[nH]c12` (centres undefined), for which the Potency entry in assay [2] was “inactive”.

Take `COc1cc(CCNCc2ccccc2O)c(OC)cc1C#N`: the Potency result in assay [1] and in assay [2] was “inactive” each time.

For the compound `O=C1C[C@@H]2OCC=C3CN4CC[C@]56c7ccccc7N1[C@H]5[C@H]2[C@H]3C[C@H]46`, the Potency entry in assay [1] and in assay [2] was “inactive” throughout. The compound was called inactive in assay [3], in [4], in [5], in assay [6], in assay [7] and in assay [8]. The outcome in assay [9] and in assay [10] was inactive.

On to `O=C(N1CCOCC1)N1CCN(c2ccc(Cl)cc2)CC1`, for which the Potency result in assay [1] and in [2] was “inactive” throughout.

Regarding `C=C[C@H]1CN2CC[C@H]1C[C@@H]2[C@@H](O)c1ccnc2ccccc12`, the Potency result in assay [1] and in assay [2] was “inactive” throughout.

Take `CN1CCCC1CCOC(c1cc2nccc(C(=O)O)c2[nH]1)c1ccccc1Cl` (centres undefined): the Potency entry in assay [1] and in assay [2] was “inactive” in each case.

In the case of `OCCCCC#Cc1cncc(OC[C@@H]2CCN2)c1`, the Potency entry in assay [1] and in assay [2] was “inactive” each time.

With `COC(=O)[C@@]12C(=O)C(C)C(=O)[C@]1(C)C(C)=C[C@H]1[C@]3(C=O)CC[C@H](OC(C)=O)C(C)(C)[C@H]3CC[C@@]12C` (some centres undefined), the Potency result in assay [1] and in assay [2] was “inactive” throughout.

On to `C=C1[C@@H]2CC[C@@]3(C)[C@H](c4ccoc4)OC(=O)C[C@]13O[C@H]1CC(=O)C(C)(C)[C@H](C(OC(C)=O)C(=O)OC)[C@]12C` (some centres undefined), for which the Potency result in assay [1] and in assay [2] was “inactive” throughout.

Take `CN1C(=O)c2ccccc2NC(=O)[C@]12O[C@@H]2c1ccccc1`: the Potency result in assay [1] and in assay [2] was “inactive” throughout.

With `CN1C(=O)c2ccccc2NC(=O)C1Cc1ccccc1` (centres undefined), the Potency result in assay [1] and in assay [2] was “inactive” throughout.

`CCc1c(C(=O)C(N)=O)c2c(OCC(=O)OC)cccc2n1Cc1ccccc1`: the Potency result in [1] and in [2] was “inactive” in each case.

With `Cc1cc(C(=O)CN2CCCC2)c(C)n1-c1ccc(F)cc1`, the Potency result in assay [1] and in assay [2] was “inactive” throughout.

For the compound `CCOc1ccccc1-n1c(C(C)N2CCN(C(=O)COc3ccc(Cl)cc3)CC2)nc2ccccc2c1=O` (centres undefined), the Potency result in [1] and in assay [2] was “inactive” throughout.

As to `CC(C)(O)[C@H]1O[C@H]2CC[C@@]3(C)[C@@](O)(CC[C@H]4Cc5c([nH]c6ccccc56)[C@@]43C)C2=CC1=O`, in assay [2], the Potency result was “inactive”.

As to `CC(C)=C1CC[C@]23CO[C@H](C2)[C@@](O)(C(=O)O)CCC13` (some centres undefined), the Potency result in assay [1] and in assay [2] was “inactive” in each case.

Regarding `CCCN1CCO[C@H]2c3cc(O)ccc3OC[C@@H]21`, the Potency entry in assay [1] and in assay [2] was “inactive” throughout.

For the compound `Clc1ccc(OCC2=NCCN2)cc1Cl`, the Potency entry in assay [1] and in assay [2] was “inactive” each time.

For the compound `Cc1cn(C[C@H](N)C(=O)O)c(=O)n(Cc2cc(-c3ccccc3)sc2C(=O)O)c1=O`, the Potency result in assay [1] and in assay [2] was “inactive” throughout.

`C/C=C(\C)C(=O)OC1CC2C(C)(C)OC(=O)CC(OC(C)=O)C2(C)C2CC(OC(=O)C(C)C)C3(C)C(c4ccoc4)CC4OC43C12C` (centres undefined): the Potency result in [1] and in assay [2] was “inactive” each time.

For the compound `CC(=O)O[C@H]1C[C@@H](OC(C)=O)C(C)(C)C2C[C@@H](O)[C@]3(C)C(CC[C@@]4(C)[C@H](C5=CC(=O)OC5O)C[C@H]5O[C@]543)[C@]21C` (some centres undefined), the Potency entry in assay [2] is “inactive”.

For the compound `C1=C2CCCN[C@H]2[C@@H]2C[C@H]1[C@H]1CCCCN1C2`, the Potency result in assay [1] and in [2] was “inactive” throughout.

As to `C[C@H](NC(=O)Cc1cc(F)cc(F)c1)C(=O)N[C@@H]1N=C(c2ccccc2)c2ccccc2N(C)C1=O`, the Potency result in assay [1] and in assay [2] was “inactive” in each case.

Regarding `Cc1cccc(NC(=O)N[C@@H]2N=C(c3ccccc3)c3ccccc3N(C)C2=O)c1`, the Potency result in assay [1] and in [2] was “inactive” each time.

For `CN[C@H]1[C@H](O)[C@H](O[C@@H]2[C@@H](O)[C@H](O[C@H]3O[C@H]([C@H](C)O)[C@@H](O)[C@H](O)[C@H]3N)[C@@H](N)C[C@H]2N)OC[C@@]1(C)O`, the Potency result in [1] and in assay [2] was “inactive” in each case.

Turning to `CC(=O)OC1CC(O)C(C)(C)C2CC(OC(C)=O)C3(C)C(CCC4(C)C(c5ccoc5)C(=O)C5OC543)C12C` (centres undefined), the Potency result in assay [1] and in assay [2] was “inactive” each time.

For `CC(=O)OC1CC(O)C2(C)C(CC(OC(C)=O)C3(C)C2CCC2(C)C(c4ccoc4)C(=O)C4OC423)C1(C)C` (centres undefined), the Potency entry in assay [1] and in [2] was “inactive” each time.

As to `COC(=O)N1CCN(C(=O)Cc2ccc(Cl)c(Cl)c2)[C@@H](CN2CCCC2)C1`, the Potency entry in [1] and in [2] was “inactive” in each case.

As for `Clc1ccc(N2C[C@H]3CC[C@@H](C2)N3)nn1`, the Potency result in assay [1] and in assay [2] was “inactive” each time.

As to `CC12CCC3C(CCC4(O)CC(O)CCC34C=O)C1(O)CCC2C1=CC(=O)OC1` (centres undefined), the Potency result in [2] was “inactive”.

As for `CCN1C[C@]2(COC)[C@H](O)C[C@H](OC)[C@]34[C@@H]5C[C@]6(O)[C@H](OC(=O)c7ccccc7)[C@@H]5[C@@](O)([C@H]([C@H](OC)[C@H]23)[C@@H]14)[C@@H](O)[C@@H]6OC`, the Potency entry in [2] is “inactive”.

Turning to `O=C1OC2(c3cc(Br)c(O)cc3Oc3c2cc(Br)c(O)[c]3[Hg])c2ccccc21` (centres undefined), the Potency result in assay [11] was “inactive”. Also, the activity change, negative = inhibition in assay [12] was -7.05% [at 0.566 µM].
